In article PMC4081663, “Single-Nucleotide Mutation Matrix of NF-κB” one finds binding signal data, which are given here for 31 sequences.

This assay deals with NF-kB p50 homodimer (Homo sapiens, UniProt P19838 1-433). As to the kind of experiment: bimolecular dsDNA microarray; Bimolecular dsDNA microarray on aldehyde glass; probes annealed in 10 mM Tris-HCl pH 8.0, 100 mM NaCl, 1 mM EDTA; binding buffer and temperature as in ref 16, not stated; high values mean tight binding. The following applies: protein: commercial; tags: Cy3-labeled for microarray; chain copies: 2; label: 5' amino linker to the slide; dsDNA, one strand shown.
Chain of NF-kB p50 homodimer (P19838 1-433): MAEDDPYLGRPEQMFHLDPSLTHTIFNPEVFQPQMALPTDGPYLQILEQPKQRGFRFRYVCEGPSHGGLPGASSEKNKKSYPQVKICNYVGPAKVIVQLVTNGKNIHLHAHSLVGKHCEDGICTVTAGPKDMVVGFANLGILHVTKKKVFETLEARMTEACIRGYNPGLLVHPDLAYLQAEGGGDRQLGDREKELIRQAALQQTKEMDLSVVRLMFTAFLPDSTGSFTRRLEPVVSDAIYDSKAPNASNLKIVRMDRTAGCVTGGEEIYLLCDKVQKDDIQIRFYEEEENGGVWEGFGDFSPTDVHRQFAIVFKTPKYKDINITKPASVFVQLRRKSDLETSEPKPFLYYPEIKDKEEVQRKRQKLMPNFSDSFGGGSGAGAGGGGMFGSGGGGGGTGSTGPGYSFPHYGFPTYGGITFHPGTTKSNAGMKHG
Consider GGGACTTTAC, for which the binding signal was found to be 38.1 a.u.

In turn, GGGACTTTCT gave a binding signal of 20.2 a.u.

In the case of GGCACTTTCC, the binding signal is 19.2 a.u.

GGGACGTTCC: the binding signal came to 25 a.u.

In the case of GGAACTTTCC, the binding signal is 31.4 a.u.

For GGGACTTTCG, the binding signal is 24.6 a.u.

Take GGGACTTGCC: the binding signal was 18.8 a.u.

The sequence GGTACTTTCC gave a binding signal of 46.1 a.u.

As to GGGACTTTCC, the binding signal came to 52.8 a.u.

For GGGACTTACC, the binding signal came out at 25.4 a.u.

On to GGGACTATCC, for which the binding signal was 20 a.u.

For GGGACTTTCA, the binding signal worked out at 24.7 a.u.

Take GGGACTGTCC: the binding signal is 32.4 a.u.

GGGGCTTTCC yielded a binding signal of 49.7 a.u.

In the case of TGGACTTTCC, the binding signal worked out at 22.8 a.u.

GGGACTCTCC came in with a binding signal of 24.8 a.u.

Sequence GGGACCTTCC showed a binding signal of 19.8 a.u.

For GGGATTTTCC, the binding signal came to 58.5 a.u.

In the case of GGGAATTTCC, the binding signal worked out at 57.5 a.u.

On to GGGCCTTTCC, for which the binding signal was found to be 20.5 a.u.

GTGACTTTCC returned a binding signal of 20.4 a.u.

Consider GGGACTTTTC, for which the binding signal stood at 29.6 a.u.

Turning to GGGAGTTTCC, the binding signal stood at 55.8 a.u.

The sequence GCGACTTTCC came in with a binding signal of 12.5 a.u.

Sequence GGGACATTCC registered a binding signal of 26.5 a.u.

In the case of GAGACTTTCC, the binding signal turned out to be 16.7 a.u.

AGGACTTTCC showed a binding signal of 21.1 a.u.

GGGACTTTGC displayed a binding signal of 22.9 a.u.

On to CGGACTTTCC, for which the binding signal came to 19.8 a.u.

Regarding GGGACTTCCC, the binding signal was 60.9 a.u.

As for GGGTCTTTCC, the binding signal is 28.6 a.u.
